Reference: the supplement of paper PMC10849652
Of roughly 7,900 targets only a part is listed; those with a hit were picked by preference. About 0.6% of all pairs of compound and target were hits. Values without a mark were called inactive.

Columns and labels:
Test in all cases: log2 fold change, soluble protein after heating vs DMSO (PISA); higher = thermal stabilisation; K562 cells, 10 uM, 30 min; active = over 0.2 and 3.5 SD of the protein, either way, in both replicates (recomputed)
[1] = compound: CC1=C(C=C(C=C1)NC(=O)C2=CC(=CC=C2)C(C)(C)C#N)NC3=CC4=C(C=C3)N=CN(C4=O)C
Method in brief: (§1)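 Soluble protein was defined as the supernatant after 21,000xg for 90 min. It came from K562 cells at 2×10^6 cells/mL given 10 μM compound for 30 min, heated in aliquots for 3 min across 48°C-58°C, pooled, and extracted in PBS with 0.5% NP-40 at 4°C, and was quantified by TMTpro 16plex LC-MS/MS with equalised channel sums. Thermal stability against control samples, from duplicates, is reported as log2 fold change.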

[2] = compound: CC1=C(C=C(C=C1)NC(=O)C2=CC(=CC=C2)N(C)C)NC(=O)C3=CC=C(C=C3)O
Method in brief: as §1

[3] = compound: CC1=CC=C(C=C1)SC2=C3C=C(SC3=CN=C2)C(=O)N
Method in brief: as §1

[4] = compound: CC1=NC(=CC=C1)C2=C(N=C(N2)C(C)(C)C)C3=CC4=NC=CN=C4C=C3
Method in brief: as §1

[5] = compound: CCCCN(Cc1ccc(C(=O)NO)cc1)C(=O)Nc1ccccc1 [Nexturastat A]
Method in brief: as §1

[6] = compound: CCCS(=O)(=O)Nc1ccc(F)c(C(=O)c2c[nH]c3ncc(-c4ccc(Cl)cc4)cc23)c1F [vemurafenib]
Method in brief: as §1

[7] = compound: CCCS(=O)(=O)Nc1ccc(F)c(C(=O)c2c[nH]c3ncc(Cl)cc23)c1F
Method in brief: as §1

[8] = compound: CCCc1cc(C)[nH]c(=O)c1CNC(=O)c1cc(-c2ccnc(N3CCN(C)CC3)c2)cc2c1cnn2C(C)C
Method in brief: as §1

[9] = compound: CCN(CC)Cc1ccc2cc(COC(=O)Nc3ccc(C(=O)NO)cc3)ccc2c1 [givinostat]
Method in brief: as §1

[10] = compound: CCN(CCCOc1ccc2c(Nc3cc(CC(=O)Nc4cccc(F)c4)[nH]n3)ncnc2c1)CCOP(=O)(O)O [barasertib]
Method in brief: as §1

Sequence of UniProt Q9UI26 (Q9UI26 whole entry, looked up): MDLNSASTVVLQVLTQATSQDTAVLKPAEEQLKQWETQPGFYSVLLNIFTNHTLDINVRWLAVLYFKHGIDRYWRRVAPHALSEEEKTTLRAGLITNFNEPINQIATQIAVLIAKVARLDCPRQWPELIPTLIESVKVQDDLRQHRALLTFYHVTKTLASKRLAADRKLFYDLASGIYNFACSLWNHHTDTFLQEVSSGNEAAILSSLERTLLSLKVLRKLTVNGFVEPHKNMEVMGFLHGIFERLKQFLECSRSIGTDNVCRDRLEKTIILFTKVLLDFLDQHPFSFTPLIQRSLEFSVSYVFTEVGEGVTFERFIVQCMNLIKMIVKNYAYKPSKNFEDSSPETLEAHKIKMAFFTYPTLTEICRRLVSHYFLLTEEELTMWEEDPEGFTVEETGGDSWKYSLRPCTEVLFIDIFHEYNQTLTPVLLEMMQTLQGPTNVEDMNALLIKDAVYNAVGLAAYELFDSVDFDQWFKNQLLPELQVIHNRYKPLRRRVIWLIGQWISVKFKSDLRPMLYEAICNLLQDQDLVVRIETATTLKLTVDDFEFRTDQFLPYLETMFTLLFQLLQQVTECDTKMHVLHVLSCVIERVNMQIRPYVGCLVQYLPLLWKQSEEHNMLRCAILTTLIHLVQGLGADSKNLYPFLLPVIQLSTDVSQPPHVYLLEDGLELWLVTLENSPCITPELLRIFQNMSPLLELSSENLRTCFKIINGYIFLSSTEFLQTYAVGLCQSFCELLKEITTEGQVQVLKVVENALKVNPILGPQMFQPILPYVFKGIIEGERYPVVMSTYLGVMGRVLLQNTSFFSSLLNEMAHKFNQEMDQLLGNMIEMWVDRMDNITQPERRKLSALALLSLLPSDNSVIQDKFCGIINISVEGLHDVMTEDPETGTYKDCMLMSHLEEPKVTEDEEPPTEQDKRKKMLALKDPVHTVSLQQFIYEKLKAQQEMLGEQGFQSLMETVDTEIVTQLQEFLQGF
Sequence of UniProt Q9Y383 (Q9Y383 whole entry, looked up): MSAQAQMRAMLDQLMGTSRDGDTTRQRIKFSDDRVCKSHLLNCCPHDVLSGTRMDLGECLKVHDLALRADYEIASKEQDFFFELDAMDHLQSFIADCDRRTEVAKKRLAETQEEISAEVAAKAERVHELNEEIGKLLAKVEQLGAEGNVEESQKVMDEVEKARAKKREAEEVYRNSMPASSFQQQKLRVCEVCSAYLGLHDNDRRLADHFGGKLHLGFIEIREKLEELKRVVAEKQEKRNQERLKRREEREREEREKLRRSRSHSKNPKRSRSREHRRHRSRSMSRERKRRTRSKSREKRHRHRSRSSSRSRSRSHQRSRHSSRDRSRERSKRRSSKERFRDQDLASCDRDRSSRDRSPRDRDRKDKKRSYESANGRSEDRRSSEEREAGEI
Sequence of UniProt P53778 (P53778 whole entry, looked up): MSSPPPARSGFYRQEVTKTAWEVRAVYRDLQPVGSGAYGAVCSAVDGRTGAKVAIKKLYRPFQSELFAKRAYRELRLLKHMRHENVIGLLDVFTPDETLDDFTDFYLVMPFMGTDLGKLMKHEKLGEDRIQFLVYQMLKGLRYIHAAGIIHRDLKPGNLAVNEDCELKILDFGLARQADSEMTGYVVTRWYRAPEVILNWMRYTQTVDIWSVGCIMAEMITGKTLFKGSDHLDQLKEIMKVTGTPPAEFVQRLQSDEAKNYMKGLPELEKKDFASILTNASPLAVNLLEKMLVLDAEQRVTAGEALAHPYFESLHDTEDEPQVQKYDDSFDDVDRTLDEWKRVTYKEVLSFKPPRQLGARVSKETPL
Sequence of UniProt Q13123 (Q13123 whole entry, looked up): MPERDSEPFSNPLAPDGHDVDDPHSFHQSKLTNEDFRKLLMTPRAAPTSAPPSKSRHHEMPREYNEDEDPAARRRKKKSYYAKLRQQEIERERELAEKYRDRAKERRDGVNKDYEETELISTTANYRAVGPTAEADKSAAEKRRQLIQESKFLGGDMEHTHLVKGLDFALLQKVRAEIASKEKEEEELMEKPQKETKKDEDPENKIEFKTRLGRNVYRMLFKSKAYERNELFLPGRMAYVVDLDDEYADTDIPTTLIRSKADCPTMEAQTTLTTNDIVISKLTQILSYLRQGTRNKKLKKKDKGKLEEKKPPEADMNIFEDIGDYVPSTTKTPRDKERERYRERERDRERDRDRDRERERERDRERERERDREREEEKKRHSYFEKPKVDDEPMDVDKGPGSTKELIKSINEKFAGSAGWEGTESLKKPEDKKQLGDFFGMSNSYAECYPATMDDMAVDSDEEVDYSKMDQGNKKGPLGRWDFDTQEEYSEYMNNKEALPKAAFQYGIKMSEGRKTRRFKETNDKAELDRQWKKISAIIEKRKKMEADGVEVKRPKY
Sequence of UniProt Q9GZY8 (Q9GZY8 whole entry, looked up): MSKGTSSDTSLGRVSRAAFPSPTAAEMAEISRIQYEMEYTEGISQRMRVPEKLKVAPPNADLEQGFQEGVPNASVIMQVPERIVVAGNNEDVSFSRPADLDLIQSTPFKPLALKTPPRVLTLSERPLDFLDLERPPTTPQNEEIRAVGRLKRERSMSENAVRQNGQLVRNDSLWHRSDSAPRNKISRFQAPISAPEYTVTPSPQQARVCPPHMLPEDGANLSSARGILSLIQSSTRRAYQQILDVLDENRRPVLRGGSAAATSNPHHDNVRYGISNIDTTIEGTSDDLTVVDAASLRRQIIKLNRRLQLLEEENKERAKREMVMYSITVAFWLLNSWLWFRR
Sequence of UniProt Q9H0B6 (Q9H0B6 whole entry, looked up): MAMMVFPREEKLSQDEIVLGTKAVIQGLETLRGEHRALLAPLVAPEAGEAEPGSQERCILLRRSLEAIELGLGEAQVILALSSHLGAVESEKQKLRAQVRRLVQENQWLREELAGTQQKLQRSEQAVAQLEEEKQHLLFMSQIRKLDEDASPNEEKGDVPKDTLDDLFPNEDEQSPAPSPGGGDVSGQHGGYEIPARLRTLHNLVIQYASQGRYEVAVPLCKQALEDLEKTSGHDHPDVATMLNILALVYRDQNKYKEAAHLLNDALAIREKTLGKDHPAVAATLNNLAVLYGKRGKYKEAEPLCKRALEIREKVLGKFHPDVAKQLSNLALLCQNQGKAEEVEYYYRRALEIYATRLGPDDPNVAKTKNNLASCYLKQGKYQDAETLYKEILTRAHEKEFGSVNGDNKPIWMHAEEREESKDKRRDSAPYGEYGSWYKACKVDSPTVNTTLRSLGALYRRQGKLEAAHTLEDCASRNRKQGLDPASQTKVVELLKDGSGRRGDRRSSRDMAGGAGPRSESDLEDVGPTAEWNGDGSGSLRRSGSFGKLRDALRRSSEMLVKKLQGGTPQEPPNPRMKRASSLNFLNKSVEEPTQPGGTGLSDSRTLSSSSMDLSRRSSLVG
Sequence of UniProt P45983 (P45983 whole entry, looked up): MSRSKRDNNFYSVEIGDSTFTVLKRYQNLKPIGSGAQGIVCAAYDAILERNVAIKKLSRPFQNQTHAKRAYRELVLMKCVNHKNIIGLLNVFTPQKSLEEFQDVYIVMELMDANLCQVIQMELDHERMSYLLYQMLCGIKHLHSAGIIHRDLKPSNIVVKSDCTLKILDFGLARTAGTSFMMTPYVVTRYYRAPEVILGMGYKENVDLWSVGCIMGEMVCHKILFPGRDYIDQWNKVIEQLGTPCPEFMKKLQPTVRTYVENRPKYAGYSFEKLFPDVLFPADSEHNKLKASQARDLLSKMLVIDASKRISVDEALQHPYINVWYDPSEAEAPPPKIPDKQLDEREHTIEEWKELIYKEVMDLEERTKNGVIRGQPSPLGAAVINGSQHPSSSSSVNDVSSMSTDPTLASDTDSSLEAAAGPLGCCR
Sequence of UniProt O43766 (O43766 whole entry, looked up): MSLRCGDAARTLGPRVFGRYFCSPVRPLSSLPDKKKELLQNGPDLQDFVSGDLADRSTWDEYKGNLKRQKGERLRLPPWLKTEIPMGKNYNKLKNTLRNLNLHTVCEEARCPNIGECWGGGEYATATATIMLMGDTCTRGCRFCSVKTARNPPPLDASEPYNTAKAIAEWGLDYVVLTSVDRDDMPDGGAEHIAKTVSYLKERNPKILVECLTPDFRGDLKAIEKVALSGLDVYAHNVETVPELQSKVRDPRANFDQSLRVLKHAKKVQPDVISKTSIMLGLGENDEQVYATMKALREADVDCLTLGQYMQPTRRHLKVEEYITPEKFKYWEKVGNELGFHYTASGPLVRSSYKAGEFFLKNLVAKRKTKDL
Sequence of UniProt Q9NQ29 (Q9NQ29 whole entry, looked up): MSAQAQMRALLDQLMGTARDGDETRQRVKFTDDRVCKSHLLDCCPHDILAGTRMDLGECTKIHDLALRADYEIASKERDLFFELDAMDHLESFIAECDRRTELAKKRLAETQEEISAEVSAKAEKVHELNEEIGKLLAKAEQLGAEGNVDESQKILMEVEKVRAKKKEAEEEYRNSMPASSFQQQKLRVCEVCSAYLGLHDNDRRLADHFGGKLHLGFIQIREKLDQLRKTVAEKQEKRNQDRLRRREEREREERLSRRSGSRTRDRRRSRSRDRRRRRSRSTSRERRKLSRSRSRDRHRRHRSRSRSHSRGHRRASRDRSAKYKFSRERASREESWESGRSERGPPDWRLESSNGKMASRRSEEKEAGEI
Sequence of UniProt P45984 (P45984 whole entry, looked up): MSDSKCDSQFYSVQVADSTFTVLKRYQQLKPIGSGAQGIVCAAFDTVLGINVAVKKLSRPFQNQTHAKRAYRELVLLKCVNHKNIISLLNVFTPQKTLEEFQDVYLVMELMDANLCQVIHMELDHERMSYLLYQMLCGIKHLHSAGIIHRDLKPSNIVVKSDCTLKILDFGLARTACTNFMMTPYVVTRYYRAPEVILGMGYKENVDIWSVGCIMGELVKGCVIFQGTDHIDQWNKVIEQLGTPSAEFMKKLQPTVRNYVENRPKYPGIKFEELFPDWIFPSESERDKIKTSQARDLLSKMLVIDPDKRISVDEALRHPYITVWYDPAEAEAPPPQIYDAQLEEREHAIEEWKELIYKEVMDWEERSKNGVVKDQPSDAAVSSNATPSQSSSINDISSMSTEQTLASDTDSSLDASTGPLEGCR
Sequence of UniProt Q9BRT3 (Q9BRT3 whole entry, looked up): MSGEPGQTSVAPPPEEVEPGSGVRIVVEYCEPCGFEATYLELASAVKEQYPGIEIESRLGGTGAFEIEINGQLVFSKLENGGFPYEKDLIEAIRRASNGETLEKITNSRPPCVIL

| Target | log2 fold change [1] | log2 fold change [2] | log2 fold change [3] | log2 fold change [4] | log2 fold change [5] | log2 fold change [6] | log2 fold change [7] | log2 fold change [8] | log2 fold change [9] | log2 fold change [10] |
| --- | --- | --- | --- | --- | --- | --- | --- | --- | --- | --- |
| IRF3 (UniProt Q14653) | 0.18 | -0.081 | 0.011 | 0.077 | -0.046 | 0.074 | 0.098 | 0.011 | 0.031 | -0.015 |
| MED16 (UniProt Q9Y2X0) | -0.025 | -0.044 | -0.046 | 0.036 | 0.162 | -0.017 | 0.046 | 0.014 | 0.076 | -0.03 |
| LIMA1 isoform 4 (UniProt Q9UHB6) | -0.082 | 0.133 | -0.014 | 0.033 | 0.004 | 0.061 | 0.011 | -0.033 | 0.032 | -0.025 |
| IPO11 isoform 2 (UniProt Q9UI26) | 0.028 | 0.004 | 0.024 | 0.047 | -0.002 | 0.052 | 0.082 | -0.031 | -0.031 | 0.014 |
| IGF2R (UniProt P11717) | -0.039 | -0.016 | 0.037 | -0.004 | 0.014 | -0.022 | -0.007 | -0.036 | -0.018 | 0.002 |
| LEMD3 (UniProt Q9Y2U8) | -0.066 | -0.071 | -0.005 | -0.017 | 0.026 | 0.056 | 0.005 | 0.054 | 0.077 | 0.023 |
| MAPK12 (UniProt P53778) | -0.043 | 0.017 | -0.022 | 0.09 | -0.112 | 0.019 | 0.104 | 0.016 | -0.058 | -0.031 |
| MIEN1 (UniProt Q9BRT3) | -0.011 | -0.029 | 0.036 | -0.054 | -0.002 | 0.081 | 0.073 | 0.016 | 0 | 0.132 |
| IPO7 (UniProt O95373) | 0.004 | -0.007 | 0.035 | 0.035 | 0.009 | 0.025 | 0.081 | -0.007 | 0.009 | 0.047 |
| IL27RA (UniProt Q6UWB1) | -0.048 | -0.048 | -0.006 | -0.018 | 0.027 | -0.025 | -0.091 | -0.008 | 0.006 | 0.011 |
| MFF (UniProt Q9GZY8) | -0.036 | 0.002 | 0.039 | 0.02 | 0.006 | -0.013 | 0.018 | -0.117 | 0.033 | 0.036 |
| MAPK9 (UniProt P45984) | 0 | -0.011 | -0.078 | 0.044 | -0.057 | -0.005 | -0.07 | 0.034 | 0.038 | -0.022 |
| LUC7L (UniProt Q9NQ29) | 0.028 | 0.003 | -0.022 | -0.021 | 0.054 | -0.007 | -0.004 | 0.027 | -0.034 | -0.01 |
| MARK3 (UniProt P27448) | -0.017 | 0.02 | 0.067 | -0.029 | 0.074 | 0 | 0.004 | 0.077 | 0.038 | 0.023 |
| MAST4 (UniProt O15021) | 0.003 | -0.246 | 0.061 | 0.044 | -0.08 | 0.021 | 0.055 | 0.072 | -0.024 | 0.028 |
| LUC7L2 (UniProt Q9Y383) | 0.016 | -0.011 | 0.006 | 0.089 | -0.036 | 0.012 | 0.047 | 0.015 | -0.01 | 0 |
| MED1 (UniProt Q15648) | -0.043 | 0.084 | -0.067 | -0.06 | 0.079 | -0.028 | -0.034 | -0.006 | 0.001 | -0.023 |
| LIAS (UniProt O43766) | -0.044 | 0.119 | -0.128 | -0.002 | -0.057 | -0.013 | -0.13 | -0.01 | -0.06 | -0.001 |
| MFN1 (UniProt Q8IWA4) | -0.007 | 0.035 | 0.039 | -0.04 | -0.032 | -0.061 | -0.021 | -0.19 | 0.053 | 0.016 |
| KIF3B (UniProt O15066) | -0.082 | 0.05 | -0.022 | -0.042 | 0.097 | 0.018 | 0.017 | -0.019 | 0.067 | -0.062 |
| LDLR (UniProt P01130) | -0.063 | 0.006 | 0.006 | 0.01 | 0 | -0.022 | -0.073 | -0.018 | -0.03 | 0.019 |
| JAK3 (UniProt P52333) | -0.002 | -0.056 | 0.066 | 0.099 | -0.478 (active) | -0.032 | -0.029 | 0.016 | -0.16 | 0.016 |
| MAPK8 isoform 3 (UniProt P45983) | -0.038 | -0.026 | -0.015 | -0.012 | -0.099 | 0.027 | 0.012 | 0.016 | 0.119 | 0.056 |
| MEPCE (UniProt Q7L2J0) | 0.077 | 0.025 | -0.014 | -0.252 | -0.057 | 0.062 | 0.083 | 0.05 | -0.04 | 0.025 |
| LRPPRC (UniProt P42704) | 0.264 | -0.054 | 0.222 | 0.336 | 0.282 | 0.227 | 0.264 | -0.005 | 0.417 | 0.369 |
| MFN2 (UniProt O95140) | -0.021 | -0.029 | 0.018 | 0.009 | -0.022 | 0.019 | 0.064 | -0.004 | 0.01 | 0.025 |
| KLC2 (UniProt Q9H0B6) | 0.025 | -0.055 | 0.021 | 0.015 | 0.001 | 0.012 | 0.096 | 0.001 | 0.044 | 0.006 |
| IK (UniProt Q13123) | 0.032 | 0.039 | -0.035 | -0.026 | 0.093 | 0.086 | -0.002 | 0.036 | 0.021 | 0.047 |
| KIF13A (UniProt Q9H1H9) | -0.005 | 0.021 | -0.005 | -0.004 | 0.018 | -0.045 | 0.04 | -0.005 | -0.021 | -0.009 |
| MAP2K1 (UniProt Q02750) | -0.013 | 0.001 | 0.029 | 0.049 | -0.061 | -0.009 | 0.018 | 0.129 | 0.007 | 0.005 |
